# VP16 counter = inhibits Gal4-VP16 luciferase reporter, ROR gamma counter-screen; Drosophila S2 Gal4-VP16 UAS-luciferase, luminescence, 20 h; Potency, µM (highest dose often 53.6 µM), without a hit: top-dose activity, negative = inhibition, most hits filed as inhibitors; hit rate 3.5% among 310,000; AID 2546;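 also: Gal4-VP16 expression switched on by copper sulfate through the metallothionein promoter; potency is read from the fitted curve at half-maximal effect; nearly all actives have a fitted effect of over 50% in size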
# IL1B secr inh = inflammasome signaling inhibition, IL-1 beta readout | AID 743279 | THP-1 LPS/ATP IL-1B secretion, AlphaLISA, 16 h; active compounds read low | hit rate 4.7% among 360,000 | activity change, % at 57.5 µM; in the data active = activity change below about -50%; inconclusive = mostly about -30% to -49%
#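 THP-1 cells pretreated 1 hr with compounds (up to 57.5 uM final), then stimulated with LPS (250 ng/mL final) plus ATP (1.25 mM final); secreted IL-1B measured by AlphaLISA after 16 hr, decreased signal indicating inhibition.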
# RORg inh = ROR gamma (mouse) transcription inhibition; P51450; Drosophila S2 Gal4-RORgamma UAS-luciferase reporter, 20 h; Potency, µM (top dose mostly 53.6 µM), for the others: at the highest dose activity change, negative = inhibition, hits mostly inhibitors; hit rate 5.4% among 310,000; AID 2551; also: potency is read from the fitted curve at half-maximal effect; nearly all actives have a fitted effect of over 60% in size
# Target sequence (P51450 whole entry, looked up, the tested form may be a part): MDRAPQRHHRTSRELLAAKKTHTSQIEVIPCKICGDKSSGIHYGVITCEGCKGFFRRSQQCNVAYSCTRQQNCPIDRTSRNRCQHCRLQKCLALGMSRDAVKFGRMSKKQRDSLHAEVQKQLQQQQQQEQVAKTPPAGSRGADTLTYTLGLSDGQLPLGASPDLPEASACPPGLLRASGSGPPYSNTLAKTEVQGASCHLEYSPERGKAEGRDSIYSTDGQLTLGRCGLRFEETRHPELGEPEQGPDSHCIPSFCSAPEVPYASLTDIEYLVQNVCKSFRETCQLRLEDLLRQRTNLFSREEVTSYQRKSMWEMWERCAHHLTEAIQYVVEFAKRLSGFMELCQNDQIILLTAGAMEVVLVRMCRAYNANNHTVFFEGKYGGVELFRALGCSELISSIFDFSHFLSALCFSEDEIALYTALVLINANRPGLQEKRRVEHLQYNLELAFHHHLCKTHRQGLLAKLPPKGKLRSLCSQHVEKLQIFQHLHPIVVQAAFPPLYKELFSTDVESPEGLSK
#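 Stable Schneider cell line, Gal4 DNA-binding domain fused to ROR gamma, UAS-luciferase. Cmpd 1 hr RT → CuSO4 700 uM final → 20 hr RT → luciferase reagent 10 min → luminescence.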
# TDP1 cell noCPT = qHTS for Inhibitors of human tyrosyl-DNA phosphodiesterase 1 (TDP1): qHTS in cells in absence of CPT | hit rate 15% among 420,000 | DT40 Tdp1-/- hTDP1 cells, no CPT, ATP luminescence, 48 h | Potency, µM (doses to about 46.2 µM), without a hit: at the highest dose activity change, negative = growth inhibition, usual class: inhibitors; also: potency is read from the fitted curve at half-maximal effect; nearly all actives have a fitted effect of over 55% in size
#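 Luminescent ATP content (CellTiter-Glo) served as the growth readout. Knockout chicken DT40 cells expressing human TDP1 were exposed to compounds without camptothecin for a minimum 48 hr at 37 °C.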
# DT40 TDP1 CPT = growth inhibition of DT40 Tdp1-/-;hTDP1 cells with camptothecin (screen for TDP1 inhibitors). hit rate 12% among 420,000. chicken DT40 Tdp1-/-;hTDP1 cells + 20 nM CPT, ATP luminescence, 48 h. Potency, µM (top dose mostly 46.2 µM), for the others: top-dose activity change, negative = growth inhibition, most hits filed as inhibitors; also: potency is read from the fitted curve at half-maximal effect; nearly all actives have a fitted effect of over 55% in size
#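 Chicken DT40 Tdp1-/- cells complemented with human TDP1, 400 cells/well, exposed to compounds plus 20 nM camptothecin for at least 48 h at 37 C; viability read as ATP content by CellTiter-Glo luminescence.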
# LDHA inh = blocks human lactate dehydrogenase A; activity change, % (values are at about 110 or 230 µM); P00338; hit rate 0.15% among 480,000; purified LDHA, NADH/diaphorase-resazurin fluorescence; active compounds read low; in the data active = activity change below about -30%; inconclusive = mostly about -25% to -30%;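 also: plate controls were DMSO wells for no effect and wells without enzyme for full effect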
#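 Enzyme activity of human lactate dehydrogenase 5 (2 nM; 0.06 mM NADH, 0.2 mM pyruvate, 5 min, RT) is measured via a resazurin/diaphorase fluorescence readout of residual NADH.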
# Numbers without * were called inactive; u = inconclusive; x = no result given; ! = repeats disagree; [ ] = dose if it differs, or a comment. The list is not random: actives were taken first. Their share in the collection is about 18%. Unless noted, calls follow the shape of the dose curve; as a rule, active = well fitted curve in the direction sought with a large enough effect; inconclusive = small, poorly fitted or top-dose-only effect, or another doubt; inactive = no such curve, though single readings can be large; an effect the other way counts as inactive or inconclusive. Unless noted, % is scaled to controls: 0 for no effect and ±100 for the full control effect.
SMILES,VP16 counter,IL1B secr inh,RORg inh,TDP1 cell noCPT,DT40 TDP1 CPT,LDHA inh
O=C(Cn1c(O)c(/C=C2\C=Nc3ccc(Br)cc32)sc1=O)N1CCCC1,-3.1%,u,6.5%,u,20.6µM*,-20.1
C=CCn1c(SCCCc2ccccc2)nc2c1c(=O)[nH]c(=O)n2C,-14.4%,53.9,22.6%,25.9µM*,u,-8.0
COC(=O)c1ccc2nc(-c3ccc(C)cc3)c(Cc3ccc(C)cc3)n2c1,x,36.9,x,16.4µM*,u,6.6
O=C(Nc1ccc(CN2CCOCC2)cc1)Nc1ccc2c(c1)OCCO2,x,x,x,x,x,-5.9
CCCNC(=O)NNC(=O)c1cc(-c2ccc(Cl)cc2)nc2ccccc12,x,x,x,x,x,9.4
Cc1[nH]c(C)c(S(=O)(=O)NCCC(=O)NCc2ccc(F)cc2)c1C(=O)N1CCCC1,x,x,x,x,x,-20.1
COc1ccc(-c2nc(NC(=O)c3c(C)noc3C)sc2C)cc1,x,0.5,x,20.6µM*,10.3µM*,-1.4
CC(=O)Nc1ccc(Nc2ccccc2)cc1,0.0%,0.9,1.3%,1.1%,u,-1.6
CC1CN(c2nc(-c3ccccc3)nc3ccccc23)CC(C)O1 (stereo unspecified),-2.2%,6.6,-30.0%,u,u,-2.2
CCCCCCS(=O)[C@H]1CS(=O)(=O)C[C@@H]1S(=O)CCCCCC (stereo partly specified),5.5%,-13.7,5.4%,u,23.1µM*,-1.5
Cc1ccc(S(=O)(=O)Oc2ccccc2/C=C2\SC(=O)NC2=O)cc1,-8.3%,8.4,35.6%,-14.6%,8.4%,-10.3
Cc1ccc(-c2nc3scc(CCNC(=O)Cc4ccc(Cl)cc4)n3n2)cc1,x,x,x,18.4µM*,14.6µM*,-8.0
CCOc1ccc(N(Cc2cc3cc(C)ccc3[nH]c2=O)C(=O)COC)cc1,-1.3%,-15.9,16.0%[1.91 µM],-8.3%,u,-1.2
CN(CCCC(=O)NCc1ccc2c(c1)OCO2)S(=O)(=O)c1ccc([N+](=O)[O-])cc1,-12.6%,-2.9,26.8%,23.1µM*,u,3.7
Cc1ccc(NC(=S)NCCO)cc1,x,x,x,x,x,2.2
CCOc1ccc(-c2cccc(NS(=O)(=O)c3cc(OC)ccc3OC)c2)nn1,x,x,x,x,x,6.9
CCN(CCC(=O)O)c1ccc(/C=C/c2ccnc3ccccc23)cc1,x,x,x,u,2.3%,-13.0
COc1ccccc1N1CCN(C(=O)c2cc3c(=O)n(C)c4ccccc4c3n2C)CC1,-0.4%,4.6,12.2%,23.1µM*,23.1µM*,-4.5
O=C1c2cccc3c(N4CCOCC4)c([N+](=O)[O-])cc(c23)C(=O)N1c1cccc2ccccc12,-20.9%,-6.3,11.0%,18.4µM*,11.6µM*,-2.0
N#Cc1nc(-c2ccc([N+](=O)[O-])cc2)oc1NC1CC1,x,x,x,x,x,-0.9
CC1(C)Cc2c(sc(NC(=O)c3ccc(C(=O)c4ccccc4)cc3)c2C(N)=O)C(C)(C)N1,12.6µM*,-102.2*,u,u,u,-4.9
Cc1ccc(-c2c(NC(=O)CN3CCN(CCO)CC3)oc3ccccc3c2=O)cc1,x,x,x,x,x,-22.6
O=C(NNC(=O)c1c2c(nc3ccccc13)CCCC2)c1ccccn1,x,x,x,x,x,8.6
O=C1CC(c2ccco2)Cc2nc(Nc3ccc(F)cc3)ncc21 (stereo unspecified),1.1%,u,5.4%,23.1µM*,u,2.1
COc1ccc(-c2nc(CN3CCC(C(=O)NC4CCCC4)CC3)c(C)o2)cc1OC,-5.5%,36.4,2.8%,0.5%,-5.2%,-4.7
SMILES,VP16 counter,IL1B secr inh,RORg inh,TDP1 cell noCPT,DT40 TDP1 CPT,LDHA inh
C/C(CCc1oc2ccccc2c1-c1ccc(C)o1)=N/O,-0.9%,-17.1,-1.4%,18.4µM*,u,9.1
Cc1cccc(OCc2nc(C#N)c(N3CCCC3)o2)c1,-13.7%,-55.0*,6.6%,-26.4%,6.6%,3.1
CN(C)CCNc1ncnc2c1sc1nc(N3CCCC3)c3c(c12)CC(C)(C)OC3,-3.6%,-82.5*,-9.6%,25.9µM*,u,1.2
COc1cc(NC(=O)CCN2CCN(c3ccccc3F)CC2)cc(OC)c1,-2.1%,u,7.1%,-13.0%,29.1µM*,-1.1
COc1ccc(-c2n(CC(=O)OC3CC(C)CCC3C(C)C)c3ccccc3[n+]2C)cc1 (stereo unspecified),-12.0%,-200.7*,-0.3%,0.411µM*,0.461µM*,1.2
O=C(Nc1nc(-c2ccccc2)c(-c2ccccc2)o1)c1ccc(F)cc1,2.82µM*,10.1,1.41µM*,8.2µM*,9.2µM*,2.6
COc1cc(C(C)=O)ccc1OS(=O)(=O)c1ccc2c(c1)CCCC2,x,x,x,x,x,-0.3
Cc1[nH]c2ccccc2c1C(=O)C(=O)NC(C)c1ccccc1 (stereo unspecified),x,x,x,x,x,-2.0
COc1ccc(C2Nc3cccc4cccc(c34)N2)cc1,0.0%,28.7,-32.3%,u,20.6µM*,1.6
CC(C)(C)c1cc(SCCC#N)cc(C(C)(C)C)c1O,x,x,x,x,x,9.9
COc1ccc(C(NC(=O)C2CCN(C/C=C/c3ccc(OC(C)=O)c(OC)c3)CC2)c2ccccn2)cc1 (stereo unspecified),x,-17.3,x,20.6µM*,u,0.4
CCOc1ccc(C(=O)Nc2cccc3cccnc23)cc1Cl,x,x,x,x,x,5.4
Cc1cc2oc(=O)cc(CSc3nnnn3C3CC3)c2cc1C,x,x,x,x,x,5.2
CC(C)(C)c1ccc(OCc2nn3c(CN4CCOCC4)nnc3s2)cc1,x,x,x,x,x,1.6
Cc1ccc(NC(=O)c2nn(-c3ccccc3)c(=O)c3ccccc23)c(O)c1,x,x,x,x,x,-1.3
COC(=O)CC1=NN(c2ccc(OC)cc2)C(=O)/C1=C\c1ccc(Cl)cc1,u,2.8,9.3%,u,u,1.0
OC(Cc1ccccc1)c1ncc(-c2ccc3ccccc3c2)[nH]1 (stereo unspecified),x,21.2,x,23.1µM*,u,11.1
O=c1c2c(nc3c(-c4ccccc4)c[nH]n13)CCC2,u,18.3,6.31µM*,16.4µM*,u,-1.6
Cc1cc2oc(=O)cc(CN(C)Cc3ccco3)c2cc1C,x,x,x,x,x,1.2
Cc1ccc(SC(=O)c2ccc(F)cc2)cc1,x,x,x,x,x,5.3
O=S(=O)(NCc1ccccc1Cn1cccn1)c1ccc(F)cc1F,x,x,x,x,x,-10.1
CCC(C)N1C(=O)S/C(=C/c2ccc(N3CCOCC3)cc2C)C1=O (stereo unspecified),4.2%,0.0,29.7%,23.1µM*,20.6µM*,-3.1
COC(=O)C1CCCN1S(=O)(=O)c1ccccc1NC(=O)c1cc(OC)c(OC)c(OC)c1 (stereo unspecified),-5.2%,19.2,-0.5%,-29.7%,14.6µM*,-9.8
COC(=O)c1ccccc1NC(=O)c1ccccc1SC,-1.8%,41.5,-5.7%,-18.7%,-7.3%,-9.9

# Screening results (PubChem)
